Results published in PubChem BioAssay (NCATS).
Inconclusive results are not listed. Active and inactive are the calls of the source. Unless noted, calls come from the whole dose curve.

Tests used:
[1] = target: Androgen receptor (Homo sapiens) (UniProt P10275); assay: qHTS assay for small molecule agonists of androgen receptor signaling (AID 588515; active = well fitted curve in the direction sought with a large enough effect in the signal ratio, with a control signal flat; the % refers to the signal ratio; note: % is set by controls: 0 for no effect and ±100 for the full control effect); settings: AR-UAS-bla HEK293, beta-lactamase ratio, agonist 16 h; stronger effect = higher value
Sequence of Androgen receptor (Homo sapiens) (P10275 whole entry, looked up): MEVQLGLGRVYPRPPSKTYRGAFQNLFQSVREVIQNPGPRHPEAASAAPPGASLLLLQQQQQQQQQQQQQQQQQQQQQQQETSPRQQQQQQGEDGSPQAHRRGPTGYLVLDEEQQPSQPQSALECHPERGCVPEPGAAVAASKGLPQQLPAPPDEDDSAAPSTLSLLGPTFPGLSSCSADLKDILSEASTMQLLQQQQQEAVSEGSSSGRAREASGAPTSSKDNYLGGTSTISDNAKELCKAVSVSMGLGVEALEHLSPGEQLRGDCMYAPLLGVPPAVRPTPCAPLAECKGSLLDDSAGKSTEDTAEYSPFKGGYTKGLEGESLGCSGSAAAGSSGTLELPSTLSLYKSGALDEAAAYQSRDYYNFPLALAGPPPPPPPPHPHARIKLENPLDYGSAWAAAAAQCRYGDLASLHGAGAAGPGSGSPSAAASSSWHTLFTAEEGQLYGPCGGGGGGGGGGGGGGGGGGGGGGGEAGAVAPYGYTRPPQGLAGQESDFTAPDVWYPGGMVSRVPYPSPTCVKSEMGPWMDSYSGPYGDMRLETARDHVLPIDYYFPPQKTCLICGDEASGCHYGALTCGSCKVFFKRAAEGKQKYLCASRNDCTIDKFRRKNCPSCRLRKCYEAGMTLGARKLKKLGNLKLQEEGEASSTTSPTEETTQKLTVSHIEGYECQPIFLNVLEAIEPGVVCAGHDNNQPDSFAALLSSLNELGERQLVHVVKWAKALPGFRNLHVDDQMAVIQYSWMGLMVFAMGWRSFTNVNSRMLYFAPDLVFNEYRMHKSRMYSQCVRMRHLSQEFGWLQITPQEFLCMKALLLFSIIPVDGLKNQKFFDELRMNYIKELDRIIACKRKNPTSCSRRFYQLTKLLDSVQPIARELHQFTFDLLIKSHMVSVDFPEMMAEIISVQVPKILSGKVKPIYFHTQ
Summary of the method: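 EC50 and efficacy came from Hill fits of titrations (up to 92 uM) normalized to 30 nM R1881 as 100% and DMSO as 0%. Compound exposure was 16 h at 37 C on AR-UAS-bla HEK293 cells, with a 405/460/530 nm CCF4 fluorescence read.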

[2] = target: Androgen receptor (Homo sapiens) (UniProt P10275); assay: qHTS assay for small molecule antagonists of androgen receptor signaling (AID 588516; active = well fitted curve in the direction sought with a large enough effect in the signal ratio, with a control signal flat, not every such curve was filed as active; the % refers to the signal ratio; note: % is set by controls: 0 for no effect and ±100 for the full control effect)
Summary of the method: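 AR-UAS-bla GripTite HEK 293 cells (2000/well) treated with compound titrations plus 10 nM R1881 for 16 h at 37C. Beta-lactamase read by CCF4 FRET (460/530 nm); IC50 from Hill fits, normalized to R1881 and DMSO control wells.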

[3] = target: Bile acid receptor (Homo sapiens) (UniProt Q96RI1); assay: qHTS assay for small molecule antagonists of farnesoid X receptor signaling (AID 588526); note: % is set by controls: 0 for no effect and ±100 for the full control effect
Sequence of Bile acid receptor (Homo sapiens) (Q96RI1 whole entry, looked up): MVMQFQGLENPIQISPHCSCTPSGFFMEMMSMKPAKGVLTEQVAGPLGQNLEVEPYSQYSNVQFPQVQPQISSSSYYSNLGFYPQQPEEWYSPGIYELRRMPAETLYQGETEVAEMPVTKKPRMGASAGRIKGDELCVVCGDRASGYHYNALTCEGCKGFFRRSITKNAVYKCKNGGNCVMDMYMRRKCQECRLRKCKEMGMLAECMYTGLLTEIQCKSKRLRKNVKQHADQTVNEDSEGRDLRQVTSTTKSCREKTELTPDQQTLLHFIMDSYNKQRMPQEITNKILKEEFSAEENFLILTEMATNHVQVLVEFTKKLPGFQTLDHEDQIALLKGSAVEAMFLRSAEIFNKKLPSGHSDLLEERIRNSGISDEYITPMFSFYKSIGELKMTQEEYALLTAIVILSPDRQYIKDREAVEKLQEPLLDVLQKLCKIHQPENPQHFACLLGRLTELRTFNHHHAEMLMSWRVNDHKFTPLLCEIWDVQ
Summary of the method: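 Antagonist mode: titrated compounds tested against chenodeoxycholic acid stimulation (normalized to 50 uM CDCA and DMSO) in GeneBLAzer HEK293T cells for 16 h. Beta-lactamase read by CCF4 fluorescence; IC50 from Hill fits.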

[4] = target: Bile acid receptor (Homo sapiens) (UniProt Q96RI1); assay: qHTS assay for small molecule agonists of farnesoid X receptor signaling (AID 588527); settings: HEK293T FXR-UAS-bla, beta-lactamase ratio, 16 h; activation: stronger effect = higher value;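 note: 0% = vehicle basal and 100% = reference agonist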
Summary of the method: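 Quantitative HTS used FXR-UAS-bla HEK293T cells with 16 h compound incubation at 37 C. EC50 values came from concentration-response curves normalized to chenodeoxycholic acid.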

[5] = target: Peroxisome proliferator-activated receptor delta (Homo sapiens) (UniProt Q03181); assay: qHTS assay for small molecule agonists of peroxisome proliferator-activated receptor delta signaling (AID 588534);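 note: 0% = DMSO basal wells and 100% = positive control agonist at 10 µM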
Sequence of Peroxisome proliferator-activated receptor delta (Homo sapiens) (Q03181 whole entry, looked up): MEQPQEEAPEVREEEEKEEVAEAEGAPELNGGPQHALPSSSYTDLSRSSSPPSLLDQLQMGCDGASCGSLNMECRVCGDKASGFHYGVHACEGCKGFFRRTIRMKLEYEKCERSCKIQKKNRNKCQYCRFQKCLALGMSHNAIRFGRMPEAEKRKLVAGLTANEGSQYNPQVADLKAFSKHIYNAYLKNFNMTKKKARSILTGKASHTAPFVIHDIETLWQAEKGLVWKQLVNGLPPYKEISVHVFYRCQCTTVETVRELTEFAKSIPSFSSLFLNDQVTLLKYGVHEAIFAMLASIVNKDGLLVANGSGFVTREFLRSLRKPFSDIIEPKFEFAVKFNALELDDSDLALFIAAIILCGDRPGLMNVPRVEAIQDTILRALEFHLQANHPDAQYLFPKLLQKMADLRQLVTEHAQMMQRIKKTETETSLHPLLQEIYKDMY
Summary of the method: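 Cells carrying a PPAR-delta beta-lactamase reporter were treated with compounds for 18 h at 37 °C in agonist mode. CCF4 fluorescence was read after 2 h; EC50 and efficacy from Hill fits.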

[6] = qHTS assay for small molecule antagonists of peroxisome proliferator-activated receptor delta signaling (AID 588535; active = well fitted inhibition curve with a large enough effect in the signal ratio, with a control signal flat, not every such curve was filed as active; the % refers to the signal ratio;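 for max response: cells co-treated with a PPAR-delta agonist as stimulator during compound exposure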); settings: HEK293T PPARd-UAS-bla, beta-lactamase FRET ratio, 18 h; 460 nm channel
Summary of the method: (§1)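 Antagonist-mode beta-lactamase reporter (GeneBLAzer PPAR-delta-UAS-bla) in HEK293T cells, 2% charcoal/dextran FBS, 4000 cells/well. Compound titrations, 18 h at 37 C; CCF4 ratio read, IC50 and efficacy from Hill fits.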

[7] = target: Peroxisome proliferator-activated receptor delta (Homo sapiens) (UniProt Q03181); assay: as above
Summary of the method: as §1

[8] = target: Peroxisome proliferator-activated receptor gamma (Homo sapiens) (UniProt P37231); assay: qHTS assay for small molecule agonists of peroxisome proliferator-activated receptor gamma signaling (AID 588536; active = well fitted curve in the direction sought with a large enough effect in the signal ratio, with a control signal flat, not every such curve was filed as active; the % refers to the signal ratio;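 note: 0% = DMSO basal wells and 100% = rosiglitazone at 2 µM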)
Sequence of Peroxisome proliferator-activated receptor gamma (Homo sapiens) (P37231 whole entry, looked up): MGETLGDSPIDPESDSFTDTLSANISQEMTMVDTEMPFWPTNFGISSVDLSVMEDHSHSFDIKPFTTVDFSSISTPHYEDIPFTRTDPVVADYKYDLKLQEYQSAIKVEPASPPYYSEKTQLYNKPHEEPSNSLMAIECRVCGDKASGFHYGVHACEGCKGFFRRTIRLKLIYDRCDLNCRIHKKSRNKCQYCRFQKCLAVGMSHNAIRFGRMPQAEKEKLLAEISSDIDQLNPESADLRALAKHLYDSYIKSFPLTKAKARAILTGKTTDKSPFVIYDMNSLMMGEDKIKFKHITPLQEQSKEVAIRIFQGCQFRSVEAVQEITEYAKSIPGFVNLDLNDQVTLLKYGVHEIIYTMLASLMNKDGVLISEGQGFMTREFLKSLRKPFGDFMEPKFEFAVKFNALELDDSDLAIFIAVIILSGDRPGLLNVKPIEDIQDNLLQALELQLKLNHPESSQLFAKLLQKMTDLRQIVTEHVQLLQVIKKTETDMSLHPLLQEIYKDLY
Summary of the method: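 HEK293 UAS-bla reporter line, 1% charcoal/dextran FBS; titration, 16 h, 37 C; CCF4 loading 2 h RT; fluorescence 460/530 nm. Normalized to rosiglitazone 2 uM = 100%, DMSO = 0%.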

[9] = target: Vitamin D3 receptor (Homo sapiens) (UniProt P11473); assay: qHTS assay for small molecule antagonists of vitamin D receptor signaling (AID 588541);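 note: receptor activated by calcitriol during compound treatment; % is set by controls: 0 for no effect and ±100 for the full control effect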
Sequence of Vitamin D3 receptor (Homo sapiens) (P11473 whole entry, looked up): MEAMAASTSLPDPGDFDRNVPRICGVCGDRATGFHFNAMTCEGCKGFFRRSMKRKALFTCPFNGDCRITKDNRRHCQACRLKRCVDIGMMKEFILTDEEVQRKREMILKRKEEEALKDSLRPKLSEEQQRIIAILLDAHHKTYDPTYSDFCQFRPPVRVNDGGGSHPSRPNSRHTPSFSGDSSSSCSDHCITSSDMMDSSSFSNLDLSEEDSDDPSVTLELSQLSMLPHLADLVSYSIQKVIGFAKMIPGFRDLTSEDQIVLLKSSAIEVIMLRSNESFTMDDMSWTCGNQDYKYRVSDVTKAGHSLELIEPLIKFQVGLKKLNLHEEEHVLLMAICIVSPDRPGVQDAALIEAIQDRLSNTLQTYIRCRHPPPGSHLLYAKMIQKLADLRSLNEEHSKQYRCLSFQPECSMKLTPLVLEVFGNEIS
Summary of the method: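 VDR-UAS-bla HEK293T cells in 2% charcoal-stripped FBS were stimulated with 1-alpha,25-dihydroxyvitamin D3 (3 nM final) plus compound for 16 h at 37 C. The beta-lactamase CCF4 readout was normalized to 50 nM agonist and DMSO, and Hill fits gave IC50.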

[10] = target: Vitamin D3 receptor (Homo sapiens) (UniProt P11473); assay: qHTS assay for small molecule agonists of vitamin D receptor signaling (AID 588543);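 note: 0% = DMSO basal and 100% = reference agonist control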
Summary of the method: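 VDR-UAS-bla HEK293T cells, 2000/well, 2% charcoal-stripped FBS; compound titration 16 h at 37 C; CCF4 beta-lactamase ratio read. Normalized to 50 nM 1-alpha,25-dihydroxyvitamin D3 (100%) and DMSO; Hill fit gives EC50, efficacy.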

[11] = qHTS assay for small molecule agonists of retinoid X receptor alpha signaling (AID 588544); settings: HEK293T RXRa-UAS-bla, beta-lactamase reporter, 18 h; 530 nm emission;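 for activation: 0% = DMSO basal wells and 100% = reference agonist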
[12] = target: Retinoic acid receptor RXR-alpha (Homo sapiens) (UniProt P19793); assay: as above
Sequence of Retinoic acid receptor RXR-alpha (Homo sapiens) (P19793 whole entry, looked up): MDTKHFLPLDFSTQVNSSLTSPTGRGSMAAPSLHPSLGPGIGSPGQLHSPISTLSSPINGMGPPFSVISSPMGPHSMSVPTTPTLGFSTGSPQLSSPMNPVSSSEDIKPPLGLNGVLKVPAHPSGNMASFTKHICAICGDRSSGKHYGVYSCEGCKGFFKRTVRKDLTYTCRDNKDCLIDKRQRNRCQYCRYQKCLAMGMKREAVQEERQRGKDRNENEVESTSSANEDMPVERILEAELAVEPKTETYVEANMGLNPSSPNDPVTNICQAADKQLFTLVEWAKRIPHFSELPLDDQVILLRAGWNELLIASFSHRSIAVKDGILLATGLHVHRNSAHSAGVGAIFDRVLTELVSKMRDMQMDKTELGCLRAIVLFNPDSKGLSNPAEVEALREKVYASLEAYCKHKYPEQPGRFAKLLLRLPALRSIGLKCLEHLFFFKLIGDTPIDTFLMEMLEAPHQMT

[13] = target: Thyroid hormone receptor beta (Homo sapiens) (UniProt P10828); assay: qHTS assay for small molecule agonists of thyroid hormone receptor beta signaling (AID 588545)
Sequence of Thyroid hormone receptor beta (Homo sapiens) (P10828 whole entry, looked up): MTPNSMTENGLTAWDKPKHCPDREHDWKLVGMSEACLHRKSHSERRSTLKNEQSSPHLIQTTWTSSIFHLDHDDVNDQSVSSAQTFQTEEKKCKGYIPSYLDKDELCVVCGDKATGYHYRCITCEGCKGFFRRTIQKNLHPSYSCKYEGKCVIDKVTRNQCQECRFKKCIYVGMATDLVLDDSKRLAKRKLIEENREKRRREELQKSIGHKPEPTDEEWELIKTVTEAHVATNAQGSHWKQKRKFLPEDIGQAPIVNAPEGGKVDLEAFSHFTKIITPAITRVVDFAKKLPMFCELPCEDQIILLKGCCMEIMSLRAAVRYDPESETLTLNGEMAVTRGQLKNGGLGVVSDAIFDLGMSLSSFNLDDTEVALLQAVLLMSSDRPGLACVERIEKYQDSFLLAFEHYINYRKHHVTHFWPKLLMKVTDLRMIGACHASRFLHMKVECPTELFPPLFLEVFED
Summary of the method: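 Cells (2500/well) were seeded, incubated 4 hrs at 37 C, dosed with a compound series, incubated 18 hrs, loaded with CCF4 dye for 2 hrs at RT, then read for fluorescence. Data were scaled between DMSO (0%) and 10 nM T3 (100%).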

[14] = qHTS assay for small molecule antagonists of retinoid X receptor alpha signaling (AID 588546; active = well fitted inhibition curve with a large enough effect in the signal ratio, with a control signal flat, not every such curve was filed as active; the % refers to the signal ratio); settings: HEK293T RXRa-UAS-bla, beta-lactamase ratio, antagonist mode; measured here: W530 green channel, cytotoxicity proxy
Summary of the method: (§2)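 Beta-lactamase reporter inhibition, read as CCF4 fluorescence ratio (ex 405, em 460/530 nm) after 2 h at RT. HEK293T UAS-bla cells, 2500/well, were stimulated with 9-cis-RA at 500 or 100 nM final alongside test compound for 18 h at 37 C.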

[15] = target: Retinoic acid receptor RXR-alpha (Homo sapiens) (UniProt P19793); assay: as above; settings: HEK293T RXRa-UAS-bla, beta-lactamase ratio, antagonist mode
Summary of the method: as §2

[16] = target: Thyroid hormone receptor beta (Homo sapiens) (UniProt P10828); assay: qHTS assay for small molecule antagonists of thyroid hormone receptor beta signaling (AID 588547; active = well fitted inhibition curve with a large enough effect in the signal ratio, with a control signal flat, not every such curve was filed as active; the % refers to the signal ratio); settings: TR-UAS-bla HEK293, beta-lactamase ratio, antagonist mode, 18 h
Summary of the method: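 TR-UAS-bla GripTite HEK293 cells in 2% charcoal/dextran FBS medium; compounds 0.59 nM to 92 uM with T3 at 0.4nM final, 18 h at 37 C. Beta-lactamase read by CCF4 fluorescence (460/530 nm); Hill fits gave IC50 and efficacy.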

[17] = qHTS assay for small molecule agonists of the antioxidant response element (ARE) signaling pathway (AID 651741; active = well fitted activation curve with a large enough effect in the signal ratio; the % refers to the signal ratio; note: % of control where 0% means no effect)
Summary of the method: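 CellSensor ARE-bla HepG2 cells (2,000/well) carrying ARE-driven beta-lactamase, exposed 16 h at 37 C. LiveBLAzer B/G FRET substrate added for 2 h at room temperature; fluorescence intensity read.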

[18] = qHTS assay for environmental chemicals that activate the Aryl hydrocarbon Receptor (AhR) signaling pathway (AID 651777; active = well fitted curve in the direction sought with a large enough effect; an effect the other way counts as inactive or inconclusive; note: % of control where 0% means no effect; nearly all actives have a fitted effect of over 15% in size); settings: 1A2-DRE human hepatoma cells, luciferase, 24 h; activation: stronger effect = higher value
Summary of the method: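 Measured luciferase activity, read 30 min after One-Glo addition at room temperature, from human hepatoma cells bearing a dioxin response element–CYP1A2 promoter reporter and exposed to compound for 24 hr at 37 C.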

[19] = target: Peroxisome proliferator-activated receptor alpha (Homo sapiens) (UniProt Q07869); assay: qHTS assay for small molecule agonists of the peroxisome proliferator-activated receptor alpha (PPARalpha) signaling pathway (AID 651778; active = well fitted curve in the direction sought with a large enough effect; an effect the other way counts as inactive or inconclusive; note: % of control where 0% means no effect); settings: PathHunter PPARalpha complementation, chemiluminescence, 6 h; stronger effect = higher value
Sequence of Peroxisome proliferator-activated receptor alpha (Homo sapiens) (Q07869 whole entry, looked up, the tested form may be a part): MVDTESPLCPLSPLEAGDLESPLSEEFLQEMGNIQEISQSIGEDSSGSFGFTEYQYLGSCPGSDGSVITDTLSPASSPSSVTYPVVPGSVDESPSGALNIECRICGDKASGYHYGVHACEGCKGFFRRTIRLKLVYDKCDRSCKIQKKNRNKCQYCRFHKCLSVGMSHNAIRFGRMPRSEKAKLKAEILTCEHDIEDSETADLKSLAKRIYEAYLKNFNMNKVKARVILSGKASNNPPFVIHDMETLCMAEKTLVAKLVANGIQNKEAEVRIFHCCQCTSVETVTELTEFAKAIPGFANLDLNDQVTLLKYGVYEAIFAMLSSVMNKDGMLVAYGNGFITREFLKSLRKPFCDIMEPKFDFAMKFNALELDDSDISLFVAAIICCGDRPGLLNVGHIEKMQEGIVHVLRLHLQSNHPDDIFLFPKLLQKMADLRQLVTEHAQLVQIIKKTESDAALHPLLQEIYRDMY
Summary of the method: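 Enzyme-fragment complementation assay in which ligand-bound PPARalpha translocates and forms an active enzyme that generates chemiluminescence. Cells were plated overnight, exposed to compound for 6 hr at 37 C, and then given detection reagent for 60 min at room temperature.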

[20] = qHTS assay for small molecule agonists of the antioxidant response element (ARE) signaling pathway measured by Nrf2-dependant transcriptional activity (AID 720636; active = well fitted curve in the direction sought with a large enough effect in the repeat runs; an effect the other way counts as inactive or inconclusive;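 note: HepG2 cells with an ARE-driven luciferase reporter; % of control where 0% means no effect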)
Summary of the method: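 In HepG2 cells engineered with an Nrf2-responsive luciferase gene, ARE induction was quantified as luminescence after 16 hr compound treatment at 37 C.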

[21] = qHTS assay for small molecule agonists of the antioxidant response element (ARE) signaling pathway measured by Nrf2-dependant transcriptional activity - cell viability counter screen (AID 720653; active = well fitted curve in the direction sought with a large enough effect in the repeat runs; an effect the other way counts as inactive or inconclusive; note: % is set by controls: 0 for no effect and ±100 for the full control effect); settings: ARE-bla HepG2 viability, CellTiter-Glo ATP luminescence, 16 h; max response: stronger effect = lower value
Summary of the method: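 ARE-bla HepG2 cells treated with compounds for 16 h at 37C; this counter screen measures viability as intracellular ATP by CellTiter-Glo luminescence after 30 min at room temperature.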

[22] = qHTS assay for cell viability of HEK293 cells (AID 743288; active = well fitted curve in the direction sought with a large enough effect; an effect the other way counts as inactive or inconclusive; note: % is set by controls: 0 for no effect and ±100 for the full control effect; nearly all actives have a fitted effect of over 50% in size); settings: ATP luminescence (CellTiter-Glo), 18 h; max response: stronger effect = lower value
Summary of the method: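 Parental HEK293 cells, 2,000 per well, preincubated at least 5 h at 37 C, then exposed to compounds in DMSO for 18 h at 37 C. Viability by CellTiter-Glo ATP luminescence after 30 min at room temperature.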

[23] = qHTS assay for cell viability of the p53RE-bla HCT-116 cell line (AID 743292; active = well fitted curve in the direction sought with a large enough effect; an effect the other way counts as inactive or inconclusive; note: % is set by controls: 0 for no effect and ±100 for the full control effect; nearly all actives have a fitted effect of over 55% in size)
Summary of the method: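 Intracellular ATP of p53RE-bla HCT-116 cells measured by luciferase luminescence following 16 h compound incubation at 37 C; DMSO-only wells served as vehicle controls.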

[24] = qHTS for Inhibitors of the Functional Ribonucleoprotein Complex (vRNP) of Lassa (LASV) Arenavirus: LASV Primary Screen - GLuc reporter signal (AID 1347082; calls by dose curve; tested in HEK293 reporter line; note: % is set by controls: 0 for no effect and ±100 for the full control effect; nearly all actives have a fitted effect of over 60% in size)
[25] = qHTS for Inhibitors of the Functional Ribonucleoprotein Complex (vRNP) of Lassa (LASV) Arenavirus: Viability assay - alamar blue signal for LASV Primary Screen (AID 1347083; calls by dose curve; tested in HEK293 reporter line; note: % is set by controls: 0 for no effect and ±100 for the full control effect; nearly all actives have a fitted effect of over 80% in size)
[26] = qHTS for Inhibitors of the Functional Ribonucleoprotein Complex (vRNP) of Lymphocytic Choriomeningitis Arenaviruses (LCMV): Viability assay - alamar blue signal for LCMV Primary Screen (AID 1347085; calls by dose curve; tested in HEK293 reporter line; note: % is set by controls: 0 for no effect and ±100 for the full control effect; nearly all actives have a fitted effect of over 80% in size)
[27] = target: Nucleoprotein (Lymphocytic choriomeningitis virus (strain Armstrong)) (UniProt P09992); assay: qHTS for Inhibitors of the Functional Ribonucleoprotein Complex (vRNP) of Lymphocytic Choriomeningitis Arenaviruses (LCMV): LCMV Primary Screen - GLuc reporter signal (AID 1347086); note: % is set by controls: 0 for no effect and ±100 for the full control effect; nearly all actives have a fitted effect of over 70% in size
Sequence of Nucleoprotein (Lymphocytic choriomeningitis virus (strain Armstrong)) (P09992 whole entry, looked up): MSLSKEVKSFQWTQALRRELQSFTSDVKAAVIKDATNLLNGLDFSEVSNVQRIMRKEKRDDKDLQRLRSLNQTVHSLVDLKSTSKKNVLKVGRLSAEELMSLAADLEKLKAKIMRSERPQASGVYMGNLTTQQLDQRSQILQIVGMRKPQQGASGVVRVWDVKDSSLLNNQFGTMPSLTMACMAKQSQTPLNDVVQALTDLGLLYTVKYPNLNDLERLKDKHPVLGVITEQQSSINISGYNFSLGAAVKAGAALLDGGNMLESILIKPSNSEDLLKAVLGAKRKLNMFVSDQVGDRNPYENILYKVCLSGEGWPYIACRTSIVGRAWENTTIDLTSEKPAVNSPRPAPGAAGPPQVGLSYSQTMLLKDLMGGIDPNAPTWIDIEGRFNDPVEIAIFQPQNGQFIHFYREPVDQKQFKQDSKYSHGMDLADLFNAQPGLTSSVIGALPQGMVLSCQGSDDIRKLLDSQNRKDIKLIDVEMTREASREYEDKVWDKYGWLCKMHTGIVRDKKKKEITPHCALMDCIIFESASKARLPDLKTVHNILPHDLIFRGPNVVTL

[28] = target: Nuclear receptor subfamily 1 group I member 2 (Rattus norvegicus) (UniProt Q9R1A7); assay: qHTS assay for small molecule activators of the rat pregnane X receptor (rPXR) signaling pathway (AID 651751; call rule not given here; note: 0% is about no effect); settings: rPXR reporter cells, luciferase (One-Glo), 24 h
[29] = qHTS assay for small molecule activators of the human pregnane X receptor (PXR) signaling pathway (AID 720659; call rule not given here; note: 0% is about no effect)
[30] = qHTS profiling of the MIPE4 collection as inhibitors of Plasmodium falciparum (3D7) proliferation (AID 743344; call rule not given here;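 note: scaled between DMSO vehicle wells and 0.29 µM artemisinin as full inhibition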); settings: P. falciparum 3D7 in erythrocytes, SYBR Green DNA fluorescence, 72 h; at 28.5 µM (top of the series) unless noted
Summary of the method: (§3)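 Erythrocytes infected with P. falciparum (0.3% parasitemia, 2.5% hematocrit) incubated with compounds 72 h at 37 C, 5% CO2. Lysis with saponin/Triton buffer containing SYBR Green I, overnight at room temperature in the dark; DNA fluorescence (485/535 nm) normalised to 0.29 uM artemisinin and DMSO.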

[31] = qHTS profiling of the MIPE4 collection as inhibitors of Plasmodium falciparum (DD2) proliferation (Rep 2) (AID 743346; call rule not given here); settings: P. falciparum Dd2 in erythrocytes, SYBR Green DNA, 72 h; at 28.5 µM (top of the series) unless noted
Summary of the method: as §3

[32] = qHTS profiling for inhibitors of Plasmodium falciparum (3D7) proliferation (AID 743322);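 note: infected erythrocytes exposed to compound for 72 h before lysis; 100% = DMSO vehicle wells and 0% = 0.29 µM artemisinin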; settings: P. falciparum 3D7 proliferation; at 28.7 µM (top of the series)
Summary of the method: as §3

[33] = qHTS profiling for inhibitors of Plasmodium falciparum (DD2) proliferation (AID 743323; call rule not given here); settings: lower = more inhibition; at 28.7 µM (top of the series)
Summary of the method: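 Parasite proliferation measured via DNA-dye fluorescence, as uninfected erythrocytes lack DNA. Cultures at 0.3% parasitemia and 2.5% hematocrit incubated 72 h with compound; signal scaled between vehicle and 0.29 uM artemisinin wells.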

[34] = qHTS profiling for inhibitors of Plasmodium falciparum (HB3) proliferation (AID 743324; active = well fitted curve in the direction sought with a large enough effect; an effect the other way counts as inactive or inconclusive;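 note: 100% = DMSO vehicle wells and 0% = artemisinin-treated control wells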); settings: Plasmodium falciparum HB3 blood-stage proliferation; at 28.7 µM (top of the series)
Summary of the method: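 P. falciparum HB3 grown in erythrocytes (0.3% parasitemia, 2.5% hematocrit final) with compound for 72 h at 37 C, 5% CO2. Parasite DNA detected by SYBR Green after saponin/triton lysis overnight; normalized to 0.29 uM artemisinin and DMSO.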

[35] = qHTS profiling of the MIPE4 collection as inhibitors of Plasmodium falciparum (HB3) proliferation (AID 743347; call rule not given here;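 note: plate controls were DMSO vehicle wells for no effect and artemisinin wells for full effect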); settings: P. falciparum HB3 in erythrocytes, SYBR Green DNA, 72 h; at 28.5 µM (top of the series) unless noted
Summary of the method: as §3

Cc1ccc(C)c2ccccc12
-5.36%: max response [14]
inactive: activation [1] 26.3% | outcome [2] | Potency [3] | activation [4] -1.23% | Potency [5] | outcome [7] | outcome [8] | outcome [9] | Potency [10] | outcome [12] | Potency [13] | max response [15] 3.54% | activity change % (negative = inhibition) [16] -0.662% | Potency [17] | activation [18] 1.38% | max response [19] -1.64% | Potency [20] | max response [21] -14.6% | max response [22] -1.65% | outcome [23] | Potency [24] | Potency [25] | Potency [26] | Potency [27] | max response [28] -3.33% | outcome [29]
22.6%: max response [6]
-18.4%: max response [11]

OCCO
inactive: activation [4] 1.31% | Potency [5] | Potency [24] | Potency [25] | Potency [26] | Potency [27]

CCC(CC)[C@H](NC(C)=O)[C@@H]1[C@H](O)[C@@H](C(=O)O)C[C@@H]1N=C(N)N
81.5%: parasite growth, % of DMSO control [30]
inactive: Potency [24] | Potency [25] | Potency [26] | Potency [27]
112%: parasite growth, % of control (lower = inhibition) [31]

O=C(C[C@@H]1NCCC[C@@H]1O)Cn1cnc2ccccc2c1=O
5.66%: growth, % of control [35]
22.5%: parasite growth, % of control (lower = inhibition) [31]
4.79%: parasite growth, % of DMSO control [30]
inactive: Potency [24] | Potency [25] | Potency [26] | Potency [27]
-0.569%: remaining proliferation (% of control), lower = more inhibition [34]
-0.414%: remaining parasite growth % (stronger effect = lower value) [32]
-0.451%: activity, percent of control [33]
